From PubChem BioAssay (NCI)
Compounds without any hit were thinned out: in the full panel of roughly 79,000, 15% have a hit. The source made the active and inactive calls. Cut-off read from the data, not from the text of the source: active = growth inhibition above about 70%; inactive = the rest.

Key:
[1] = NCI Yeast Anticancer Drug Screen. Data for the rad50 strain (AID 155);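 note: 0% = growth of vehicle-only cultures of the same strain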; settings: S. cerevisiae rad50 strain growth inhibition; at 50.0 µM; stronger effect = higher value
In short: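 Relative growth inhibition (compound vs vehicle) was measured in yeast with a defined repair-gene alteration.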

[2] = NCI Yeast Anticancer Drug Screen. Data for the mec2-1 strain (AID 157); settings: S. cerevisiae mec2-1 strain, at 50.0 µM, stronger effect = higher value
In short: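 Cells of the genetically defined mec2-1 yeast strain are incubated with test compound. Inhibition of growth is calculated against vehicle-treated controls.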

[3] = NCI Yeast Anticancer Drug Screen. Data for the sgs1 mgt1 strain (AID 161);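 note: 0% = growth of cultures given vehicle only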; settings: S. cerevisiae sgs1 mgt1 strain, at 50.0 µM, stronger effect = higher value
In short: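 Genetically altered yeast, compound exposure, growth inhibition relative to vehicle.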

[4] = NCI Yeast Anticancer Drug Screen. Data for the cln2 rad14 strain (AID 165);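 note: 0% = growth equal to vehicle treated cultures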; settings: S. cerevisiae cln2 rad14 strain, at 50.0 µM, stronger effect = higher value
In short: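 The screen exposed genetically defined yeast (cln2 rad14) to test compounds and scored growth inhibition relative to vehicle-treated controls.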

[5] = NCI Yeast Anticancer Drug Screen. Data for the bub3 strain (AID 167); settings: S. cerevisiae bub3 mutant strain, at 50.0 µM, stronger effect = higher value
In short: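 Screening used yeast with an engineered genetic alteration affecting cell cycle control. Compound-exposed cultures were compared with vehicle cultures, and reduced growth was taken as inhibition.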

[6] = NCI Yeast Anticancer Drug Screen. Data for the mlh1 rad18 strain (AID 175); settings: S. cerevisiae mlh1 rad18 strain growth inhibition; at 50.0 µM; stronger effect = higher value
In short: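 Compound-treated yeast growth, normalised to vehicle controls. Strain bears defined DNA repair mutations.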

Measured: growth inhibition

CC(C#N)NC(=O)NC(C)C(N)=O (centres undefined)
inactive: [1] 3.85% | [2] 6.3% | [3] -5% | [4] -48.3% | [5] 8.2% | [6] -27.7%

C=C(C)COB(OCC(=C)C)OCC(=C)C
inactive: [1] -6.3% | [2] -25.4% | [3] -2.25% | [4] 1.95% | [5] -10.8% | [6] -16.2%

O=c1[nH]nnc2ccccc12
inactive: [1] 2.85% | [2] 4.8% | [3] 1.85% | [4] 4.55% | [5] 17.9% | [6] -0.55%

CCOc1nc(-c2ccccc2)cc(-c2ccc(N3CCOCC3)cc2)c1C#N
inactive: [1] 19% | [2] 9.55% | [3] -7.4% | [4] -11.6% | [5] -4.5% | [6] 27.5%

CCCCCCCCCCCCCCCCn1/c(=N\N=O)sc2ccccc21
inactive: [1] -9.65% | [2] -17.9% | [3] -8.4% | [4] 11.6% | [5] -0.4% | [6] -0.25%

O=C(Cc1ccccc1)NN1C(=O)C(Cl)C1c1ccccc1 (centres undefined)
inactive: [1] -10.3% | [2] 15.2% | [3] -12.5% | [4] 4.8% | [5] -5% | [6] -2.3%

NC(CCSCC(F)F)C(=O)O (centres undefined)
inactive: [1] 19.4% | [2] 8.9% | [3] 3.95% | [4] 6.95% | [5] -22% | [6] 25.4%

COc1ccc(/C=C/C(=O)c2sc(NC(=S)NC(=O)c3ccccc3F)nc2C)cc1OC
inactive: [1] 21.1% | [2] 8.5% | [3] 37.6% | [4] 30.1% | [5] 30.9% | [6] 22.9%

Nc1ccc(C2=Nc3ccccc3SC(c3ccccc3O)C2)cc1 (centres undefined)
inactive: [1] 24.8% | [2] 13.5% | [3] 11.5% | [4] 19% | [5] 50.8% | [6] 6%

CC(=O)OCC1OC(n2cnc3c(N)ncnc32)C(O)C1O (centres undefined)
inactive: [1] -3.7% | [2] -6.45% | [3] -6.15% | [4] -39.7% | [5] 4.5% | [6] -11.2%

NC(=S)N/N=C1\CCCC1C(O)(C(F)(F)Cl)C(F)(F)Cl (centres undefined)
inactive: [1] 65.3% | [2] 17.6% | [3] 56.1% | [4] 35% | [5] 29.9% | [6] 62.5%

CN(C)NC(=S)NC12CC3CC(CC(C3)C1)C2
inactive: [1] -15.3% | [2] -5.25% | [3] -10.2% | [4] -18.9% | [5] -2.8% | [6] 11.8%

COc1ccc2c3ccc4c(c3n(C)c2c1)C(=O)c1ccccc1C4=O
inactive: [1] -38.3% | [2] -36.2% | [3] -53% | [4] -14.7% | [5] -22.8% | [6] -46.1%

O=Cc1ccnc2ccccc12
inactive: [1] 0.9% | [2] 1% | [3] 6.25% | [4] 4% | [5] -3.55% | [6] 6.85%

O=C(O)/C=C(/C(=O)O)c1cccn1Cc1ccccc1
inactive: [1] 6.7% | [2] 14.2% | [3] 19.6% | [4] 17.4% | [5] 13.4% | [6] 16.4%

C/C=C(\Cl)C(OC(C)=O)OC(C)=O
inactive: [1] -1.45% | [2] -0.2% | [3] -6.15% | [4] -6.8% | [5] 18.4% | [6] 2.55%

CC1=C(CCC(C)CO)O[C@H]2C[C@H]3[C@@H]4CC[C@H]5C[C@@H](O)CC[C@]5(C)[C@H]4CC(=O)[C@]3(C)[C@@H]12 (some centres undefined)
inactive: [1] 64.3% | [2] 28.6% | [4] 38.4% | [5] 67.3%
active: [3] 84% | [6] 70.8%

Cc1ccnc(NC(=O)Nc2ccc(C)cc2[N+](=O)[O-])c1
inactive: [1] 18.4% | [2] 26.7% | [3] 20.4% | [4] 8.35% | [5] 18.1% | [6] 24%

COC(=O)[C@H](Cc1ccccc1)NP(=O)(OCCC#N)OCC1OC(n2cc(C)c(=O)[nH]c2=O)CC1N=[N+]=[N-] (some centres undefined)
inactive: [1] 0.95% | [2] -13.1% | [3] -19.3% | [4] -20% | [5] -19.9% | [6] -35.8%
